According to ChEMBL document CHEMBL3988442, “University of Dundee, Small-Polar-MMV Screening Library” (2021):
The whole screen tested about 48,000 compounds, of which about 13,000 (27%) showed an effect of 50% or more. Some of the results follow.

The molecules below were run on Wolbachia pipientis (assay: Anti-Wolbachia Cell-Based Screen). Settings: 5 µM.
Type: functional
Parameters: scale not given: in the data most compounds retested in dose-response had high values
For Cc1cc(-c2nccn2CCN2CCCCC2CO)oc1C (stereo not drawn), the “Percent Effect” value was 12.23%. With Cc1ccc(N(C)C2CCN(C(=O)c3ccsc3)CC2)nn1 the “Percent Effect” value was -0.5839%. With Cc1ccc(-c2cn[nH]c2C2CCCN(c3ncccn3)C2)cc1 (stereo not drawn) the “Percent Effect” value was -14.2%. CCOC(=O)c1cnn(-c2cc(C)ccn2)c1N was tested, and the “Percent Effect” value was -12.86%. In the case of Cc1noc(C)c1CSCc1nc(N)c2ccccc2n1, the “Percent Effect” value is reported as -9.423%. CC(C)NC(=O)NC(C)c1ccc(-c2ccncc2)cc1 (stereo not drawn) was tested, and the “Percent Effect” value was -5.821%. With COc1ccc(CN2CC[C@H](NC(C)=O)[C@@H](O)CC2)c(F)c1 the “Percent Effect” value was 118.9%. CC1CN(C)c2ccccc2CN1C(=O)NCc1ccon1 (stereo not drawn) was tested, and the “Percent Effect” value was 0.2534%. For CCc1cn[nH]c1C1CCCN(C(=O)c2cc(C(C)C)on2)C1 (stereo not drawn), the “Percent Effect” value was 3.205%. In the case of CC(C)c1cnc(CN2CCCS2(=O)=O)o1, the “Percent Effect” value is reported as 3.272%. For Cc1c(C(=O)O)oc2ccc(I)cc12, the “Percent Effect” value was 125.9%. For Cc1cnn(CC2CCCN2CC(=O)Nc2cc(C)no2)c1 (stereo not drawn), the “Percent Effect” value was 114.2%. With CCCN1CCCC2(CCN(c3nc(C)nc4ccsc34)C2)C1=O (stereo not drawn) the “Percent Effect” value was -5.221%. In the case of CC(C)Cc1cc(C(=O)N2CC(OCc3ccccc3F)C2)n(C)n1, the “Percent Effect” value is reported as 4.315%. With CCc1nc(C)c(C(=O)NCCNc2cnccn2)s1 the “Percent Effect” value was 1.537%. In the case of CCCc1cc(N2CCC(NCC3(O)CCN(C)CC3)CC2)nc(C)n1, the “Percent Effect” value is reported as -6.496%. With COc1ccc2c(C)c(C(=O)NCCCc3csc(N)n3)oc2c1 the “Percent Effect” value was -14.38%. CC1CN(C(=O)CN(Cc2ccco2)Cc2cccs2)CCO1 (stereo not drawn) was tested, and the “Percent Effect” value was 127.8%. With COCCCN(C)S(=O)(=O)c1ccc(C(F)(F)F)cc1C#N the “Percent Effect” value was 0.354%. COc1ccccc1OCC(=O)NS(=O)(=O)c1ccc(Cl)cc1F was tested, and the “Percent Effect” value was 6.198%. Cc1ccc(CN2CCCC23Cc2ccccc2CNC3=O)cc1 (stereo not drawn) was tested, and the “Percent Effect” value was 128.7%. With N#Cc1cnn(CCN2CCOC(CNc3cccnn3)C2)c1 (stereo not drawn) the “Percent Effect” value was -39.45%. In the case of CN1CC[C@H](c2nnc(Cc3c[nH]c4ccccc34)o2)C1, the “Percent Effect” value is reported as -2.7%. CCCC(Cn1cnc(-c2ccccc2)c1-c1cncn1CC)N(C)C (stereo not drawn) was tested, and the “Percent Effect” value was 8.465%. In the case of COCCN1C[C@@H]2CN(Cc3ccoc3)CCC[C@]2(C(=O)O)C1.O=C(O)C(F)(F)F.O=C(O)C(F)(F)F, the “Percent Effect” value is reported as -3.751%. For COc1ncccc1C(=O)NC1CCOc2ccccc21 (stereo not drawn), the “Percent Effect” value was 117.1%. In the case of Cc1nn(C)c(C)c1CCC(=O)N1CCCOC(Cn2cccn2)C1 (stereo not drawn), the “Percent Effect” value is reported as -1.849%. CCOC(=O)CNC(=O)C1CN(C(=O)c2cnccn2)C1 was tested, and the “Percent Effect” value was 12.27%. Cc1cc(C(=O)NCC(F)(F)F)c2c(C3CCNCC3)noc2n1 was tested, and the “Percent Effect” value was 137.6%. For Cc1ccc(N2CCCN(C(=O)C3CCCO3)CC2)nn1 (stereo not drawn), the “Percent Effect” value was 135.1%. For Cc1ccc(-c2ncc(C(=O)NCCNC(=O)C(C)C)s2)c(C)c1, the “Percent Effect” value was -1.458%. With Cc1nccc(-c2cccc(NCC(=O)N3CCNC3=O)c2)n1 the “Percent Effect” value was 6.599%. In the case of Cc1noc(C)c1CN(C)C(=O)C1CCCCN1S(C)(=O)=O (stereo not drawn), the “Percent Effect” value is reported as -0.5133%. In the case of CN(CCCOc1ccccc1)S(=O)(=O)N1CCOCC1, the “Percent Effect” value is reported as 2.231%. Cc1csc(CN2C[C@@H]3COC[C@]3(COCC(=O)N(C)C)C2)n1.O=C(O)C(F)(F)F was tested, and the “Percent Effect” value was 103.7%. Cc1cccnc1CN1CCN(Cc2ccc(-c3cc[nH]n3)o2)CC1 was tested, and the “Percent Effect” value was 0.5837%. For N#Cc1cc(NC(=O)c2ccccn2)ccc1N1CCC(O)CC1, the “Percent Effect” value was -12.43%. COc1ccc(C(=O)N2CCC(Nc3cccnn3)CC2)cn1 was tested, and the “Percent Effect” value was 104%. For O=C(NCCCN1CCOCC1)c1cc(-c2ccco2)[nH]n1, the “Percent Effect” value was 0.6677%. In the case of Fc1cccc(N2CCc3ncnc(N4CCOCC4)c3CC2)c1, the “Percent Effect” value is reported as 24.23%. With CN(Cc1ccc2c(c1)OCO2)Cc1nc(-c2ccco2)no1 the “Percent Effect” value was 2.905%. For CC(NC(=O)CCn1cccn1)c1ccc2c(c1)OCCO2 (stereo not drawn), the “Percent Effect” value was 98%. O=C(NCC1CC1)[C@H]1CC[C@@H]2[C@@H](CCN2Cc2nccs2)O1 was tested, and the “Percent Effect” value was 114.7%. In the case of Cc1ccc(C#N)c(N2CCC3(CCCN(C4CCOCC4)C3=O)C2)n1 (stereo not drawn), the “Percent Effect” value is reported as 93.97%. With CCC(=O)N1CCCCC1c1nc(O)c2c(n1)CN(S(=O)(=O)CC)CC2 (stereo not drawn) the “Percent Effect” value was 126.4%. For Cc1nn2cc(CCNC(=O)c3cc(C(C)C)no3)nc2s1, the “Percent Effect” value was -4.133%. With COc1ccc2c(c1)s/c(=N\C(=O)CSCC(=O)Nc1nccs1)n2C the “Percent Effect” value was -4.566%. With CCOc1ncnc2c1CCN(Cc1cccs1)CC2.O=C(O)C(F)(F)F the “Percent Effect” value was -4.6%. In the case of Cc1cnc(N2C[C@@H]3CN(C4CCOC4)CCC[C@]3(C(=O)O)C2)nc1.O=C(O)C(F)(F)F (stereo partly drawn), the “Percent Effect” value is reported as 115.6%. For O=C(NCC(O)c1cccc(F)c1)c1sccc1OC(F)F (stereo not drawn), the “Percent Effect” value was 13.48%. With Cc1cnn(C2CN(CC(=O)Nc3cccnc3)C2)c1 the “Percent Effect” value was -2.546%. With COC(=O)c1c(Cl)c(C2CC2)nc2onc(C)c12 the “Percent Effect” value was 129%. CCc1ccsc1C(=O)N1CCN(C(=O)c2ccc(C)o2)CC1 was tested, and the “Percent Effect” value was -4.902%.
